Test [1] in a line: inhibitors of TNFa-induced NFkB p65 translocation, primary screen, imaging, HUVEC, MLSMR starter and 10KST1 sets (AID 438;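 active = inhibition above 20% together with a positive visual image hit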;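 note: compound added about 3h40 before a 20 min TNFalpha stimulation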;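 for inhibition: signal is the nuclear over cytoplasmic p65 intensity ratio per well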). Conditions: HUVEC TNFa-induced p65 nuclear translocation; cell count: measured here: nuclei count (cytotoxicity indicator), at 2.08 µM; inhibition: at 2 µM, stronger effect = higher value, 0% TNFa-plus-vehicle, 100% no-TNFa wells.
A short description of test [2]: reduction of polyQ htt aggregates in cells – imaging, exon1htt(103Q)mCFP cells, high-content imaging, primary screen (AID 483;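 active = visual image review flags a hit and inhibition of aggregation exceeds 20%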;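 note: compound exposure lasted 3 days before fixation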;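 for nuclei count: percent of the per-plate median nuclei count of sample wells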). Conditions: exon1htt(103Q)mCFP cell line, aggregate imaging, at 2 µM; inhibition of aggregation: stronger effect = higher value; nuclei count: measured here: cell count, toxicity.
Test [3] can be described thus: endothelial E-selectin expression blockers – imaging, HUVEC, immunofluorescence, MLSMR starter and 10KST1 sets, primary screen (AID 487;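 active = visually confirmed hit in the image check and inhibition above 20%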;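 for inhibition: signal is fraction of cell area covered by stained E-selectin grains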;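 for nuclei count: 100% = median nuclei count of all wells on the same plate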). To be noted: HUVEC TNFalpha-induced E-selectin immunofluorescence imaging, at 2 µM; inhibition: stronger effect = higher value; nuclei count: measured here: cell number, toxicity.
The target of test [4] is Voltage-gated potassium channel subunit beta-2 (Rattus norvegicus) (UniProt P62483). As to the kind of experiment: inhibitors of rat Kvbeta2 reductase activity – biochemical, NADPH fluorescence, primary screen (AID 622;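 active = fluorescence slope higher than the sample average by over 3 SD, cut at about -0.22 in these data, passing the limit was not always enough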;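 note: slope of raw intensity against log time taken from 70 to 1610 s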). To be noted: recombinant KvBeta, 4-cyanobenzaldehyde reduction, at 10 µM, stronger effect = higher value.
Chain of Voltage-gated potassium channel subunit beta-2 (Rattus norvegicus) (P62483 whole entry, looked up): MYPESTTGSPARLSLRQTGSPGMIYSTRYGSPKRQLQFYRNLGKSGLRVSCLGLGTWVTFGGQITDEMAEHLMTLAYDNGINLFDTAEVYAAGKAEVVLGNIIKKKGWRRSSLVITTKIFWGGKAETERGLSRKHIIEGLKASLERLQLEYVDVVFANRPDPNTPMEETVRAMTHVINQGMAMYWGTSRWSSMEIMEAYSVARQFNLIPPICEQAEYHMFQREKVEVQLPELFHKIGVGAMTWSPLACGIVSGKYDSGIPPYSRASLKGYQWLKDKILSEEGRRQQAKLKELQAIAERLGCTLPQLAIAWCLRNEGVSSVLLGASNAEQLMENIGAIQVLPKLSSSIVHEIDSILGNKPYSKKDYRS
The target is the same in test [5]. The test can be described thus: enhancers of rat Kvbeta2 NADPH turnover – biochemical, NADPH fluorescence, primary screen (AID 623;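 active = NADPH fluorescence slope more negative than the mean of all samples by about 3 SD, 99.7% confidence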;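 note: fluorescence intensity change per second fitted from 20 to 320 s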). Conditions: Recombinant KvBeta, NADPH fluorescence decrease slope, 10 min; at 10 µM; stronger effect = lower value.
Test [6] deals with Alpha-2C adrenergic receptor (Homo sapiens) (UniProt P18825). As to the kind of experiment: compounds altering alpha2C-coupled GIRK flux – cell-based, HEK293 alpha2C/GIRK1/2, thallium flux, primary screen (AID 624;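 active = fluorescence slope after compound addition differing from the mean of all screened samples at 99.7% confidence, in either direction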;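 note: slope of fluorescence ratio to pre-addition baseline per second over 15 to 24 s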). To be noted: thallium flux BTC fluorescence, at 10 µM, actives lie on both sides.
Chain of Alpha-2C adrenergic receptor (Homo sapiens) (P18825 whole entry, looked up): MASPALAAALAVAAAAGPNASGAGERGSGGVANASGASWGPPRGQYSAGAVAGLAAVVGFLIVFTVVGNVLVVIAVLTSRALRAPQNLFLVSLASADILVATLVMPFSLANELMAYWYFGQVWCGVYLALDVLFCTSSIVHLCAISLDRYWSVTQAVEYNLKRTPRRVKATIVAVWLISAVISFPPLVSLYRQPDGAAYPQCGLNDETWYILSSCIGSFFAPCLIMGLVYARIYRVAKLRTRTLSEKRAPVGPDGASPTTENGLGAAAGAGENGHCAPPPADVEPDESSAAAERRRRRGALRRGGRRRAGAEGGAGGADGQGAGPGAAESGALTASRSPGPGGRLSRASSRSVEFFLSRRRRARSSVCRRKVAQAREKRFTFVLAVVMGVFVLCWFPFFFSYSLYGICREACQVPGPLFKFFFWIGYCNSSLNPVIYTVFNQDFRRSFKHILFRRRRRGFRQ
A short description of test [7]: blockers of RIG-like receptor reporter activation – cell-based, Sendai virus stimulus, luciferase, 10K MLSCN set, TLR/RLR signaling modifier project, primary screen (AID 602276).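 Note: firefly luciferase from ISG56 promoter only with Renilla not read in this screen; 0% = Sendai virus plus DMSO and 100% = medium plus DMSO without virus.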 Conditions: HEK293 RL24 IRF3 luciferase reporter, at 10 µM, stronger effect = higher value.
A short description of test [8]: TLR3 IRF3 reporter activation blockers – cell-based, poly I:C stimulus, luciferase, 10K MLSCN set, primary screen (AID 602277;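 active = inhibition of the reporter signal at or above 50%; inactive = inhibition below 50%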). To be noted: HEK293-TLR3 RL24 IRF3 luciferase reporter, at 10 µM, stronger effect = higher value. For orientation: A reporter such as luciferase makes a cellular process visible.

The results in this text go back to PubChem BioAssay.

Activity calls are given as the source filed them.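 Rule for the calls, unless noted: active = inhibition at or above 50% at 10 µM; inactive = inhibition below 50%.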

Consider `O=C(O)CC1=C(O)C(=O)N(c2ccccc2)C1c1ccccc1` (stereo not drawn), for which the cell count in test [1] amounted to 405. For the same compound, the inhibition (as a rule, the change of the read-out against control, counted positive when it falls) in test [1] is 1.1% (inactive); in test [3], -61.5% (inactive); in test [7], 4.01% (inactive); in test [8] it was 29.8% (inactive). For the same compound, the inhibition of aggregation in test [2] was 6.7% (inactive). The figures for the nuclei count in test [2] and in test [3] were 111% and 117%, respectively. The fluorescence slope in test [4] is -0.391 (inactive). For the same compound, the NADPH fluorescence slope in test [5] was -4e-05 (inactive). Moreover, in test [6], the slope was 0.00537 (inactive).
In the case of `CCSc1nnc(NC(=O)CCNS(=O)(=O)c2cc(Br)cnc2N)s1`, the cell count in test [1] was found to be 243. In addition, the inhibition in test [1] is -1.3% (inactive); in test [3], 32.4% (inactive); in test [7], 2.91% (inactive); in test [8] it was 8.81% (inactive). The inhibition of aggregation in test [2] is 3.8% (inactive). The nuclei count in test [2] was 93.5%; in test [3], 80.5%. Also, the fluorescence slope in test [4] is -0.444 (inactive). Also, in test [5], the NADPH fluorescence slope was 1.8e-05 (inactive). Also, in test [6], the slope is 0.0065 (inactive).
Turning to `O=S(=O)(NCC1CCCO1)c1cc(Cl)ccc1Br` (stereo not drawn), in test [1], the cell count was 426. Besides, the inhibition was -0.2% (inactive) in test [1], -4.9% (inactive) in test [3], -13.6% (inactive) in test [7] and -30.7% (inactive) in test [8]. For the same compound, the inhibition of aggregation in test [2] is 7.4% (inactive). For the same compound, the nuclei count in test [2] came to 108%; in test [3], 117%. The fluorescence slope in test [4] is -0.506 (inactive). Further, the NADPH fluorescence slope in test [5] was 7.7e-05 (inactive). Further, in test [6], the slope is 0.00336 (inactive).
Turning to `FC(F)(F)c1nnc2sc(-c3cccs3)nn12`, in test [1], the cell count came to 382. Further, the inhibition in test [1] is -4% (inactive); in test [3] it was -28.5% (inactive); in test [7], 10.9% (inactive); in test [8], 11.3% (inactive). Moreover, the inhibition of aggregation in test [2] was -16.2% (inactive). In addition, the nuclei count came out at 84.9% in test [2] and 96.5% in test [3]. Moreover, the fluorescence slope in test [4] is -0.567 (inactive). In addition, the NADPH fluorescence slope in test [5] was -4.5e-05 (inactive). The slope in test [6] is 0.00576 (inactive).
Take `O=C(Nc1ccc2c(c1)OCO2)c1cc2ncc(Br)cn2n1`: in test [1], the cell count turned out to be 588. Also, the inhibition in test [1] is 6.6% (inactive); in test [3], -73.8% (inactive); in test [7], 5.44% (inactive); in test [8], 11.5% (inactive). Also, in test [2], the inhibition of aggregation was -4.4% (inactive). In addition, the nuclei count in test [2] was found to be 107%; in test [3], 104%. Besides, the fluorescence slope in test [4] is -0.624 (inactive). Also, the NADPH fluorescence slope in test [5] was 1.6e-05 (inactive). The slope in test [6] is 0.00236 (inactive).
Regarding `COc1ccc(-n2c(SCC(=O)c3c(N)n(C)c(=O)n(C)c3=O)nc3ccccc32)cc1`, the cell count in test [1] came out at 735. Also, the inhibition in test [1] is 1.4% (inactive); in test [3], -35.8% (inactive); in test [7] it was 10.6% (inactive); in test [8], 14.8% (inactive). Further, the inhibition of aggregation in test [2] was 10.2% (inactive). For the same compound, the values for the nuclei count in test [2] and in test [3] were 110% and 106%, respectively. The fluorescence slope in test [4] is -0.581 (inactive). For the same compound, in test [5], the NADPH fluorescence slope is -4.1e-05 (inactive). For the same compound, in test [6], the slope was 0.00517 (inactive).
In the case of `CCN(CC)S(=O)(=O)c1ccc(NC2c3ccccc3C(=O)N2CCN2CCOCC2)cc1` (stereo not drawn), in test [1], the cell count was determined as 534. In addition, the inhibition in test [1] was -12.6% (inactive); in test [3], -147% (inactive); in test [7], 4.22% (inactive); in test [8], 10.7% (inactive). For the same compound, the inhibition of aggregation in test [2] is 24.2% (inactive). In addition, the nuclei count in test [2] amounted to 95.3%; in test [3], 128%. Further, in test [4], the fluorescence slope is -0.611 (inactive). Further, the NADPH fluorescence slope in test [5] is 1.3e-05 (inactive). Moreover, the slope in test [6] is 0.00571 (inactive).
For `CC1CCc2nn(CC(=O)NCc3ccc4c(c3)OCO4)cc2C1` (stereo not drawn), the cell count in test [1] was 673. The inhibition was -6.1% (inactive) in test [1], -80.8% (inactive) in test [3], 7.66% (inactive) in test [7] and 18% (inactive) in test [8]. Besides, in test [2], the inhibition of aggregation was 1.1% (inactive). Also, the values for the nuclei count in test [2] and in test [3] were 103% and 124%, respectively. For the same compound, the fluorescence slope in test [4] is -0.506 (inactive). Further, the NADPH fluorescence slope in test [5] is -2.4e-05 (inactive). Also, the slope in test [6] was 0.00628 (inactive).
